{"source": "PubChem BioAssay (NCI)", "note": "About 83,000 compounds went through this panel and 20% of them were active in at least one assay; those are over-represented in the sample as a whole.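 Compound tested at a single concentration for 48 hours in 96-well plates; a percent growth value below 10 was scored as active.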 The source made the active and inactive calls.", "data": [{"system": "SK-MEL-5 melanoma", "assay": "NCI-60 one-dose screen, 48 h (100 = growth as untreated, 0 = no growth, -100 = all killed)", "settings": "10 µM unless noted", "experimental": "Growth inhibition of the SK-MEL-5 human tumor cell line is measured as a screen for anti-cancer activity. Cells are grown in 96 well plates and exposed to the test compound for 48 hours. Compounds are tested at a single concentration, which is 10^-5 M for most compounds. The reported endpoint is percent growth (GI% or GIPRCNT), where numbers from 0 - 100% represent growth inhibition, and numbers from -100% - 0 represent cell death. For example, a value of 40 represents 60% growth inhibition. A value of 0 means no net growth occurred over the course of the experiment. A value of -40 indicates 40% of cells at the beginning of the experiment died by the end of the experiment. A value of -100 means all cells are dead at the end of the experiment.\nNCI-60 Human Tumor Cell Lines Screen was performed using the standard one-dose NCI protocol, which is described in more detail at https://dtp.cancer.gov/discovery_development/nci-60/default.htm.\nCompounds with GIPRCNT values below 10 were considered active. Activity score was based on GIPRCNT using the following formula: […]\nScore is 0 for GIPRCNT values of 100 or above, 50 for GIPRCNT values of 0, and 100 for GIPRCNT values of -100.", "values": [{"compound": "CCOC(=O)c1cc(C(=O)c2ccc(OC)cc2)n2ccc(/C=C/c3cc[n+](CC(=O)c4ccc(OC)cc4)cc3)cc12", "growth": "87.8% (inactive)"}, {"compound": "O=C1Nc2cc(-c3cccc(O)c3)ccc2/C1=C/c1ccc[nH]1", "growth": "6.19% (active)"}, {"compound": "COc1ccc2c(c1)oc1c(C)c3c(c(C)c12)C(=O)N(CCN1CCOCC1)C3=O", "growth": "97.5% (inactive)"}, {"compound": "COc1cc(/C=C\\c2cc(OC)c(OC)c(OC)c2)cc(NC(=O)/C=C/c2cc(OC)c(OC)c(OC)c2)c1OC", "growth": "-45.3% (active)"}, {"compound": "CCN1CCN(CCNc2nccc(-c3c(-c4cccc(OC)c4)nc4occn34)n2)S1(=O)=O", "growth": "60.5% (inactive)"}, {"compound": "COc1ccc(CCn2cncc2-c2c[nH]c3ccccc23)cc1", "growth": "88.2% (inactive)"}, {"compound": "NS(=O)(=O)c1ccc(CCN2C(=O)C3C(C2=O)C2(Cl)C(Cl)=C(Cl)C3(Cl)C2(Cl)Cl)cc1", "note": "(stereo not given)", "growth": "92.9% (inactive)"}, {"compound": "O=C(CCN1CCCC1)Nc1ccc2c(Nc3ccc(F)cc3)c3ccccc3nc2c1", "growth": "33.9% (inactive)"}, {"compound": "Cc1ccc(-n2c3c(c(-c4ccccc4)c2-c2ccccc2)C2=NCCN2C=N3)cc1", "growth": "68.1% (inactive)"}, {"compound": "COC(=O)C1=C(C(=O)ON)[C@@H]2C=C[C@@]1([C@@H](Cc1ccccc1)Nc1ccccc1)O2", "growth": "101% (inactive)"}, {"compound": "C#Cc1cccc(NC(=O)c2cccc(NC(=O)CCl)c2)c1", "growth": "-93.8% [8.25 µM] (active)"}, {"compound": "CNC(=O)c1cncc(Cn2nc(C)c(NC(=O)c3ccc(COc4ccc(C(F)(F)F)cc4C)cc3)c2C)c1", "growth": "7.09% (active)"}, {"compound": "O=S(=O)(NCCCNc1nccc(-c2c(-c3cccc(F)c3)nc3sccn23)n1)c1cccc2ccccc12", "growth": "31.8% (inactive)"}, {"compound": "COc1cc(/C=C\\c2cc(OC)c(OC)c(OC)c2)cc(N)c1OC", "growth": "86.7% (inactive)"}, {"compound": "CCCCCC(=O)Oc1ccc(/C(=C(\\C)c2ccccc2)c2ccc(OCCN3CCCCC3)cc2)cc1", "growth": "83.9% (inactive)"}, {"compound": "c1ccc(Cn2cnc3ccc(-c4nc(-c5ccc6c(c5)ncn6C5CCCCC5)cn5ccnc45)cc32)cc1", "growth": "-84% (active)"}, {"compound": "COc1ccc(/C=C2\\Oc3cc(OCCCN4CCCCC4)ccc3C2=O)cc1OC", "growth": "94.5% (inactive)"}, {"compound": "CN1CCN(c2ccc(NC3=C(Cl)C(=O)c4ncccc4C3=O)cc2C(F)(F)F)CC1", "growth": "92.8% (inactive)"}, {"compound": "c1ccc(-c2c(-c3ccccc3)[n+](Cc3ccc4ccccc4c3)c(-c3cccc4ccccc34)n2Cc2ccc3ccccc3c2)cc1", "growth": "-98.4% (active)"}, {"compound": "CCOC(=O)Nc1ccc(-c2ccc3c(c2)NC(=O)/C3=C\\c2ccc[nH]2)cc1", "growth": "99.2% (inactive)"}, {"compound": "COc1cc(/C=C/C(=O)c2nc3cc(F)ccc3nc2C)cc(OC)c1OC", "growth": "81% (inactive)"}, {"compound": "COc1ccc(OC)c(-c2cc(-c3ccc(Cl)cc3)c3c(N)c(C(=O)c4ccc(Cl)cc4)sc3n2)c1", "growth": "107% (inactive)"}, {"compound": "CN1[C@@H]2CC[C@H]1/C(=C\\c1ccccc1)C(=O)/C2=C/c1ccccc1", "growth": "43.9% (inactive)"}, {"compound": "COc1ccc(C(C)=O)c(OC)c1", "growth": "107% (inactive)"}, {"compound": "COC(=O)C(CC=O)C(=O)C(=O)Nc1cccc(C(F)(F)F)c1", "note": "(stereo not given)", "growth": "99.9% (inactive)"}, {"compound": "NC1=NN=C(N)C1=Cc1cc2ccccc2n2nnnc12", "growth": "101% (inactive)"}, {"compound": "O=C(c1nnc(Nc2ccccc2Br)o1)c1c[nH]c2ccccc12", "growth": "89.5% (inactive)"}, {"compound": "COc1ccc(/C=C2\\COc3ccc(-c4ccccc4)cc3C2=O)c(OC)c1", "growth": "81.2% (inactive)"}, {"compound": "CCCC/C=N/NC(=S)NCc1ccccc1", "growth": "97.1% (inactive)"}, {"compound": "c1ccc2c(-c3c[nH]c4ccccc34)c3c(cc2c1)[nH]c1ccccc13", "growth": "67.3% (inactive)"}, {"compound": "Cc1cccc(NC(=O)Nc2ccc(-c3ccc4c(c3)NC(=O)/C4=C\\c3ccc[nH]3)cc2)c1", "growth": "100% (inactive)"}, {"compound": "Cn1ccnc1C(=O)/C=C/c1ccc(CC(=O)NC2CCCCC2)cc1", "growth": "71.3% (inactive)"}, {"compound": "CCN(CC)CCOc1ccc(NC(=O)C(C(C)C)N2C(=O)/C(=C/c3ccc(Br)cc3)SC2=S)cc1", "note": "(stereo not given)", "growth": "89.2% (inactive)"}, {"compound": "CSc1nc2sc3cccc(Cl)c3n2c(=N)c1C#N", "growth": "95.4% (inactive)"}, {"compound": "O=C(Cn1c[n+](CC(=O)c2ccc([N+](=O)[O-])cc2)c2ccccc21)Nc1cccc2cccnc12", "growth": "95.8% (inactive)"}, {"compound": "COc1ccc(/C=C/c2nc(Nc3ccc(S(=O)(=O)NC(C)=O)cc3)c3ccccc3n2)cc1", "growth": "77.1% (inactive)"}, {"compound": "N#C/C(=C\\c1ccc([N+](=O)[O-])s1)c1nc2cc(Br)ccc2s1", "growth": "-97.7% (active)"}, {"compound": "Nc1c(C(=O)Nc2cccc3cnccc23)sc2nc3c(cc12)CN(Cc1ccccc1)CC3", "growth": "98.8% (inactive)"}, {"compound": "C=C1C(=O)O[C@H]2[C@H]1CC/C(CNC(=O)/C=C/c1ccccc1)=C\\CC[C@@]1(C)O[C@@H]21", "growth": "40.6% (inactive)"}, {"compound": "COC(=O)c1ccc2c(c1)[n+](=O)c(C(C)=O)c(C(F)(F)F)n2[O-]", "growth": "-100% (active)"}]}]}
